# Source: publication PMC4336329 (PLoS ONE, 2015)
# Out of some 310,000 compounds screened, about 14,000 (4.5%) showed an effect of 50% or more. The effect is printed as a negative number. What follows is part of a selection rich in strong results, with near analogues and random picks from the rest.
# Biological target: human ether-à-go-go-related gene (hERG) potassium channel (human, UniProt Q12809)
# Test: primary screen, population patch clamp on CHO cells stably expressing hERG; higher = less effect of the substance
# 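Note: peak tail current of the secondary pulse compared with the same well before compound.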
# human ether-à-go-go-related gene (hERG) potassium channel, sequence (Q12809 whole entry, looked up): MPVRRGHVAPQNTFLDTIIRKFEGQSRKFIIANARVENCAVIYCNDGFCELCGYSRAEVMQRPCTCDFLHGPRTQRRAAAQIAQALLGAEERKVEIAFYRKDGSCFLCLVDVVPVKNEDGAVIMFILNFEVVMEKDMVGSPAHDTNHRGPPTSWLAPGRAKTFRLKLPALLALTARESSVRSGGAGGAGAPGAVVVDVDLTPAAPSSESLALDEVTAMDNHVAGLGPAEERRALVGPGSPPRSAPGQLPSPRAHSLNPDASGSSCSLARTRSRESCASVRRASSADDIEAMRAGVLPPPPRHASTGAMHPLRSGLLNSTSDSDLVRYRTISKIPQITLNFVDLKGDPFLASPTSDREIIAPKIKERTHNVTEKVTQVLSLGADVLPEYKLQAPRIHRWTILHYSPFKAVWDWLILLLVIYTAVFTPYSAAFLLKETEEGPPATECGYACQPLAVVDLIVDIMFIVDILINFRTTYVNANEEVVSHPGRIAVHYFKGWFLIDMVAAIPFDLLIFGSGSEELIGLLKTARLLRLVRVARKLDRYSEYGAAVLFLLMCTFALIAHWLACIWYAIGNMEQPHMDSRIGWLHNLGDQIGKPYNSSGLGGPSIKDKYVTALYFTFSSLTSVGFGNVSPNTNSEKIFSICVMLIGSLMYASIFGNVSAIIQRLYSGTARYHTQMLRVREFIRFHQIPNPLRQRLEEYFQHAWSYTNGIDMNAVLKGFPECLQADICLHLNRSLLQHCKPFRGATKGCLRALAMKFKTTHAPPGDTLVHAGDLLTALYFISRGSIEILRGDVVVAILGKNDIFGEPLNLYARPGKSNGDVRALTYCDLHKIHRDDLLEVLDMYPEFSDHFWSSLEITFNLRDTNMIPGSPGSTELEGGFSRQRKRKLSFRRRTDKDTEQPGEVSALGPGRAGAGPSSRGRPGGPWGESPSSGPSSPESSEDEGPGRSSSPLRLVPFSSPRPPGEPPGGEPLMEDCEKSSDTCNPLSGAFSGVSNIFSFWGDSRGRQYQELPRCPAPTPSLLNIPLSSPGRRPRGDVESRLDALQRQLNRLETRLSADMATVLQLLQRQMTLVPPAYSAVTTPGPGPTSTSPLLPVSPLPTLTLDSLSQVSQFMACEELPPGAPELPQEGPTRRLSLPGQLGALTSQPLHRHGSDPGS
row,SMILES,"hERG current change (%, negative = inhibition) at 10uM [%]"
1,CN(C)CCCn1c2c(c(SCC(=O)Nc3ccc4c(c3)OCCO4)nc1=O)CCC2,-12.2
2,COc1ccc2cc(CCNC(=O)c3ccco3)c(=O)[nH]c2c1,-2.81
3,CCCC(C)NC(=O)c1cc(S(=O)(=O)N2CCCCCC2)ccc1OC (stereo not drawn),-54.4
4,COC(=O)c1ccc(NC(=S)N(Cc2cccnc2)Cc2ccco2)cc1,-29.1
5,COc1ccccc1N1CCN(C(=O)CCCC2=NS(=O)(=O)c3ccccc3N2)CC1,2.62
6,Cc1ccc(SCc2cn3cccnc3n2)cc1,11.1
7,CC(=O)N/C(=C\c1ccc(F)cc1)C(=O)N(C)C,14.2
8,CCOC(=O)CN1CC23C=CC(O2)C(C(=O)Nc2ccc4c(c2)OCO4)C3C1=O (stereo not drawn),4.95
9,C#CCOCCOCCOCCNc1nc(N2CCN(C(=O)[C@H]([C@@H](C)CC)n3cc([C@@H](N)Cc4ccc(O)cc4)nn3)CC2)nc(N2CCN(C(=O)[C@H](Cc3cc4ccccc4[nH]3)n3cc([C@@H](N)C(C)CC)nn3)CC2)n1.Cl (stereo partly drawn),3.33
10,COc1ccc(CN(C)C(=O)CCCNC(=O)c2ccc(Cl)cc2)cc1,-26.6
11,O=C(Nc1cc(F)ccc1F)N1CCN(c2ccnc3cc(Cl)ccc23)CC1,-66.4
12,CCc1ccc(-c2cc(C)no2)cc1S(=O)(=O)NCCN1CCC(C)CC1,-7.14
13,CC1=NN(c2ccc(Cl)cc2)C(=O)C1,3.77
14,COc1ccc(C)cc1Nc1n[n+](-c2ccccc2)c(-c2ccc(OC)c(OC)c2OC)s1.[Cl-],-71.8
15,COc1cc(CN2CCC(C(=O)N3CCN(c4ccccc4F)CC3)CC2)cc(OC)c1O.O=C(O)C(=O)O,-3.74
16,CCOc1ccc(C(=O)N2CCN(Cc3ccccc3)CC2)cc1,-69.3
17,CN(C)c1ccc(C(=O)Nc2ccc(S(=O)(=O)NC3=NCCCCC3)cc2)cc1,-5.38
18,CCOC(=O)c1cnn(CCOC(=O)C(C)(C)C)c1NC(=O)C(C)(C)C,12.8
19,Cl.OCCN1CCN(CC(O)COc2ccc(-c3ccccc3)cc2)CC1 (stereo not drawn),-45.9
20,Cc1ccc(C(=O)Nc2nc3ccccc3n2CCN2CCCC2)cc1,-53.8
21,O=S(=O)(c1ccccc1)c1nc(-c2ccco2)oc1NCc1cccnc1,-20.1
22,COc1cc(/C=C/C(=O)OCC(=O)NCc2ccco2)ccc1O,3.65
23,COc1ccc(-c2cc3nc(C)c(CCC(=O)N4CCN(c5ccccn5)CC4)c(C)n3n2)c(OC)c1,-36
24,OCCC1CN(Cc2ccc(-c3ccco3)cc2)CCN1Cc1ccsc1 (stereo not drawn),-53.8
25,CCOC(=O)C1CCN(C(=O)CSc2ccc(Cl)cc2)CC1,-32.5
26,CCc1ccc(-c2nc(CSCC(=O)N3CCN(c4ccccn4)CC3)c(C)o2)cc1,-50.7
27,O=C(CN1C(=O)c2ccccc2C1=O)Nc1ccc(S(=O)(=O)N2CCOCC2)cc1,-16.9
